Out of some 390,000 compounds screened, about 17,000 (4.4%) were called active. Inconclusive results (about 8%) are left out. What follows is part of a selection rich in actives, with near analogues and random picks from the rest. Entries that show only a call come without a potency. A number with no mark means an inactive call. Calls follow the shape of the dose curve; as a rule, active = well fitted inhibition curve with a large enough effect; inconclusive = small, poorly fitted or top-dose-only effect; inactive = no such curve, though single readings can be large or run the other way.
Target: Lysine-specific demethylase 4A (Homo sapiens) (UniProt O75164)
Assay: qHTS Assay for Inhibitors of JMJD2A-Tudor Domain; also: nearly all actives have a fitted effect of over 50% in size
Conditions: AlphaScreen JMJD2A-Tudor / H3K4me3 peptide binding; series mostly up to 114 µM
Potency is read from the fitted curve at half-maximal effect.

Sequence of Lysine-specific demethylase 4A (Homo sapiens) (O75164 whole entry, looked up, the tested form may be a part): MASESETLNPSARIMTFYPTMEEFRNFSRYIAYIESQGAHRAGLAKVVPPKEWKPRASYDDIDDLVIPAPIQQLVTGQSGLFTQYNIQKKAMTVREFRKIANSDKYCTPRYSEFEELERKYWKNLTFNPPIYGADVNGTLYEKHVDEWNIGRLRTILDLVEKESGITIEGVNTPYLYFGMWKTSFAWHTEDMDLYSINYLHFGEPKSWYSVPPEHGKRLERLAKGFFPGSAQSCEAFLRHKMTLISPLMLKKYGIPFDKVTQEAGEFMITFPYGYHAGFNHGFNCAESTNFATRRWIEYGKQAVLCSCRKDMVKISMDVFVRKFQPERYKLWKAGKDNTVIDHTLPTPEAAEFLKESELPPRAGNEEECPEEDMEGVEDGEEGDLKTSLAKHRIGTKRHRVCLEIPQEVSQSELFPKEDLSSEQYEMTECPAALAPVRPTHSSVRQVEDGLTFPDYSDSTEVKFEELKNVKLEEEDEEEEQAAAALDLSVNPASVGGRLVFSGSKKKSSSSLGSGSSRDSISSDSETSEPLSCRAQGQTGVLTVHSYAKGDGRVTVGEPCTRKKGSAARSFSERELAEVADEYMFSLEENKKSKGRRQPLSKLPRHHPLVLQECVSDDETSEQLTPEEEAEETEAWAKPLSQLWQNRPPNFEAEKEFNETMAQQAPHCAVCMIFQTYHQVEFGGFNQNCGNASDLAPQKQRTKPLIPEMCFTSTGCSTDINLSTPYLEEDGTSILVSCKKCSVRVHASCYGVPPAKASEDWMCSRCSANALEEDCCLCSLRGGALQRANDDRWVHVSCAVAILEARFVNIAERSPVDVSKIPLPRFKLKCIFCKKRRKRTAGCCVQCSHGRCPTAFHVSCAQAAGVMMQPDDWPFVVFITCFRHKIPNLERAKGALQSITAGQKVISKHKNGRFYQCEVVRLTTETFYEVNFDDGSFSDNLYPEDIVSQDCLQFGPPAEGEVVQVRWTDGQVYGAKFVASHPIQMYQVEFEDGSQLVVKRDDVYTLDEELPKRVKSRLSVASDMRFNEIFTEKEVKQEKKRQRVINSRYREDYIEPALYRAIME

| SMILES | Potency | activity change, negative = inhibition |
| --- | --- | --- |
| COc1ccc(CNc2nc(-c3ccc(Cl)cc3)nn2S(=O)(=O)c2ccc(C)cc2)cc1 | inactive |  |
| O=C(Nc1nnc(Cc2ccc(Cl)cc2)s1)c1ccncc1 | inactive |  |
| CC(CN1CCC(n2nccc2NC(=O)C2CCCC2)CC1)c1ccccc1 (stereo not drawn) | inactive |  |
| CCCN(CCC)CCCNC(=O)Cn1ncc2c3ccccc3n(Cc3ccccc3)c2c1=O | inactive |  |
| COc1ccc(N2CCN(C3=NS(=O)(=O)C(c4cccc(Br)c4)=C3C)CC2)cc1 | inactive |  |
| CC(C)(C)C1CCc2c(sc(NC(=O)c3ccccc3F)c2C(=O)N2CCCCC2)C1 (stereo not drawn) | inactive |  |
| N#Cc1nc(COc2ccc(-c3ccccc3)cc2)oc1NCc1cccnc1 | 44.7 µM (active) |  |
| N#Cc1ccccc1-n1c(N)c(C(=O)N2CCCC2)sc1=S | 56.2 µM (active) |  |
| O=C(C1COc2ccccc2O1)N(Cc1cccnc1)c1nc2c(F)cc(F)cc2s1 (stereo not drawn) | inactive |  |
| Cc1ccc(CC2CC(=O)N(c3ccc4c(c3)OCCO4)C2=O)cc1 (stereo not drawn) | inactive |  |
| C=CCO/N=C/C1=C(O)C(C(=O)OC)C(C)(C)CC1=O (stereo not drawn) | 79.4 µM (active) |  |
| COc1cccc2c1C(=O)c1c(O)c3c(c(O)c1C2=O)CC(O)(C(C)=NNC(=O)c1ccc(Cl)c(Cl)c1)CC3OC1CC(N)C(O)C(C)O1 (stereo not drawn) | 50.1 µM (active) |  |
| CCOC(=O)c1c(NC(=O)CCl)sc(C(=O)N(CC)CC)c1C | inactive |  |
| Cc1cccc(CNC(=O)c2cnc3sc(N4CCCCC4)nn3c2=O)c1 | inactive |  |
| Oc1c(CN2CCOCC2)ccc(CN2CCOCC2)c1O | 3.55 µM (active) |  |
| Cc1ccc(-c2nc3ccccn3c2Nc2c(C)cccc2C)o1 | 50.1 µM (active) |  |
| COc1ccccc1-n1ccnc(SCC(=O)NC2CCCCC2)c1=O | 35.5 µM (active) |  |
| COC(=O)c1cc(NC(=O)CN2CCN(C(C)=O)CC2)cc(C(=O)OC)c1 | inactive |  |
| COc1ccccc1C(=O)NC(=O)COC(=O)c1ccco1 | inactive |  |
| Cc1cc(NC(=O)[C@H](C)NC(=O)c2ccco2)ccc1Br | inactive |  |
| COc1ccc(N(CC(=O)NCCc2ccc(Cl)cc2)S(=O)(=O)c2c(C)nn(C)c2C)cc1 | inactive |  |

| SMILES | Potency | activity change, negative = inhibition |
| --- | --- | --- |
| COc1cccc(N2CCN(c3ccc4nnc(CCC(=O)N5CCN(C)CC5)n4n3)CC2)c1 | inactive |  |
| Cc1ccc(C(=O)O)cc1-c1ccc(/C=C2\SC(=O)N(CC(=O)Nc3ccc4c(c3)OCO4)C2=O)o1 | 35.5 µM (active) |  |
| OC(COc1ccccc1)CN1CCN(c2cccc(Cl)c2)CC1 (stereo not drawn) | inactive |  |
| O=C1C(F)N([S+](=O)([O-])c2ccc3c(c2)OCCO3)CCN1[S+](=O)([O-])c1c(F)cccc1F (stereo not drawn) | inactive |  |
| COCCCNCCOCCOc1ccc(Cl)cc1Br | 1.78 µM (active) |  |
| Cc1ccc(NS(=O)(=O)c2cc3c(cc2Br)NC(=O)CO3)cc1C | inactive |  |
| CCc1cccc(NC(=O)CN(c2ccc(C)c(C)c2)S(=O)(=O)c2ccsc2C(=O)OC)c1 | inactive |  |
| CCN1CCC(N(Cc2ccc(F)cc2)C(=O)Nc2cc(C)ccc2C)CC1 | inactive |  |
| COc1ccc(-n2nc(C(=O)NCCc3ccc(Cl)cc3)c3c4ccccc4n(C)c3c2=O)cc1Cl | inactive |  |
| O=C(c1ccc(F)cc1)N1CCCC(C(=O)N2CCCCC2)C1 (stereo not drawn) | inactive |  |
| COc1ccc(/C=C/C(=O)NC(=S)N2CCCC(C(N)=O)C2)cc1 (stereo not drawn) | inactive |  |
| Cc1nc2ccc(S(=O)(=O)N(CC(=O)Nc3ccc(F)cc3)Cc3ccccc3)cc2s1 | inactive |  |
| Oc1c(CN2CCCC2)cc(COCc2ccccc2)c2cccnc12 | 25.1 µM (active) |  |
| O=C(Nc1ccccc1)C1CC(=O)n2c(nc3ccccc32)N1 (stereo not drawn) | 8.91 µM (active) |  |
| CCc1cccc(NC(=O)CSc2nccn2C)c1 | inactive |  |
| Cc1cc2nc(-c3ccc(NC(=O)c4cc5ccccc5o4)cc3)oc2cc1C | inactive |  |
| COc1ccc(CNC(=O)CC2Oc3ccc(C)cc3NC2=O)cc1 (stereo not drawn) | inactive |  |
| CCn1c2ccccc2c2cc(NC(=O)C/C(C)=N/NC(=O)c3ccccc3N)ccc21 | inactive |  |
| CC1Cc2cc(S(=O)(=O)CCC(=O)NCc3ccc(Cl)cc3)ccc2N1C(=O)C1CC1 (stereo not drawn) | inactive |  |
| Cn1c(-c2sccc2OCc2cccc(C(F)(F)F)c2)n[nH]c1=S |  | -12% [at 11.4 µM] |
| COc1cc(C(=O)NCC(c2ccc(Cl)cc2)N2CCOCC2)cc(OC)c1OC (stereo not drawn) | inactive |  |

| SMILES | Potency | activity change, negative = inhibition |
| --- | --- | --- |
| CCN1CCN(C(c2cccnc2)c2cc(Cl)c3cccnc3c2O)CC1 (stereo not drawn) | 17.8 µM (active) |  |
| CN(C(=O)c1ccccn1)c1nnc(-c2ccccn2)s1 | inactive |  |
| CCN(c1ccccc1)S(=O)(=O)c1ccc(NC(=O)C(C)(C)C)cc1 | inactive |  |
| COc1ccc(N2C(=O)CC(SC(C)C)C2=O)cc1 (stereo not drawn) | inactive |  |
| CCC(=O)N1CCc2cc(S(=O)(=O)NC(C(=O)Nc3ccc(C(C)=O)cc3)C(C)C)ccc21 (stereo not drawn) | inactive |  |
| COc1ccccc1N1CCN(c2ncnc3onc(-c4cccc(Cl)c4)c23)CC1 | inactive |  |
| Cc1cc(-c2n[nH]c(=S)n2/N=C/c2ccco2)n[nH]1 | 3.98 µM (active) |  |
| CCN1CCN(c2ncnc3c2cnn3-c2ccc(C)c(C)c2)CC1 | inactive |  |
| COc1ccc(C(=O)N/N=C(\C)CC(=O)Nc2ccc(Cl)cn2)cc1 | inactive |  |
| Clc1ccc(CN2CCCCCC2)cc1Cl | 3.98 µM (active) |  |
| CCOC(=O)NNc1cc(C(F)(F)F)ccn1 | inactive |  |
| O=C(CN1CCCCCC1)Nc1ccc(Br)cc1Br | inactive |  |
| O=C(c1cccc(Br)c1)N1CCN(Cc2cc(=O)n3nc(-c4ccccc4)sc3n2)CC1 | inactive |  |
| O=C(NCc1ccc(F)cc1)c1ccc(Cn2c(SCc3ccc(F)cc3)nc3cccnc32)cc1 | inactive |  |
| Cc1ccc(N(CC(=O)NCC(C)c2ccccc2)S(=O)(=O)N(C)C)cc1 (stereo not drawn) | inactive |  |
| CCC1CCCCN1C(=O)Cn1c(=O)n(CCCCCC(=O)NCc2ccccc2)c(=O)c2sccc21 (stereo not drawn) | inactive |  |
| O=C(NCCCN1CCOCC1)c1cc(-c2ccccc2F)no1 | inactive |  |
| CCN1CCN(C(C(=O)NC2CCCC2)c2cc3c(cc2[N+](=O)[O-])OCO3)CC1 (stereo not drawn) | inactive |  |
| COc1cccc2c(O)cc(=O)n(C)c12 | inactive |  |
| Cc1nc2ccccn2c(=O)c1NC(=O)c1c(F)cccc1F | inactive |  |
| Cc1cc(C)cc(NC(=O)CCS(=O)(=O)c2cc3c4c(c2)CCN4C(=O)CC3)c1 | inactive |  |
